# In PubChem BioAssay (NCATS):
# Inconclusive results are not listed. A number with no mark means an inactive call. Activity calls are given as the source filed them. Calls come from the whole dose curve; as a rule, active = well fitted curve in the direction sought with a large enough effect; inconclusive = small, poorly fitted or top-dose-only effect, or another doubt; inactive = no such curve, though single readings can be large; an effect the other way counts as inactive or inconclusive. *1 amine or outer side, *2 acyl side, *3 side chain or, on linkers, in order; H or OH if unused. Where a SMILES comes first, the peptide text is derived from it. [ ]: non-standard residue; d: D form. The star is where a group is joined. ξ: configuration not given here. X9 = CCC(C)(N*)C(=O)C1CC[C@@H](C(=O)N[C@@H](Cc2ccccc2)C(=O)NCC(=O)O)N1; X8 = O=C([C@@H]1CC(O)CN1[*:1])[*:2]; aIle = CC[C@@H](C)[C@H](N)C(=O)O; Thr(3ξ) = CC(O)[C@H](N)C(=O)O; ξIva = CCC(C)(N)C(=O)O; Aib = CC(C)(N)C(=O)O
# Columns and labels:
# [1] = P-glycoprotein substrates identified in KB-8-5-11 adenocarcinoma cell line, qHTS therapeutic library screen (AID 1346987); note: nearly all actives have a fitted effect of over 65% in size; for activity change, negative = cytotoxicity: series mostly up to about 44 µM; % is set by controls: 0 for no effect and ±100 for the full control effect
# Summary of the method: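 Human cervical adenocarcinoma KB-8-5-11 cells, selected in colchicine to over-express P-gp and assayed without it, were exposed for 72 h to titrated compounds. An ATP-based luminescent viability signal gave AC50.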
# [2] = system: Zika virus NS2B-NS3 protease (linked construct); experiment: Confirmatory screen NINDS AMC qHTS for Zika virus inhibitors (AID 1347152); note: nearly all actives have a fitted effect of over 70% in size; note: potency is the fitted concentration of half-maximal effect
# Summary of the method: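 In this dose-response qHTS, AMC release from 10 microM Bz-Nle-KRR-AMC by 1 nM linked protease is measured over 15 minutes (about 20% conversion) at pH 8.0. Percent inhibition is fitted to a 4-parameter Hill curve.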
# [3] = Confirmatory screen GU Rhodamine qHTS for Zika virus inhibitors qHTS (AID 1347157); note: potency is the fitted concentration of half-maximal effect; nearly all actives have a fitted effect of over 70% in size
# Summary of the method: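 Buffer 10 mM Tris-HCl pH 8.0, 0.01% Tween 20. Unlinked protease 25 nM; compound preincubation 15 min, RT, protected from light. Substrate Rhod110, 1.5 microM; ~15% conversion in 15 min.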
# [4] = system: Zika virus NS2B-NS3 protease (linked construct); experiment: Primary screen NINDS Rhodamine qHTS for Zika virus inhibitors (AID 1347160); note: nearly all actives have a fitted effect of over 55% in size; note: potency is the fitted concentration of half-maximal effect
# Summary of the method: (§1)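 Rhodamine110-peptide cleavage (1.5 µM substrate) by 25 nM linked NS2B-NS3 enzyme at pH 8.0 (Tris, Tween 20), after 15 min RT preincubation with compounds; 15-min fluorescence change normalized to controls and Hill-fitted.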
# [5] = Confirmatory screen NINDS Rhodamine qHTS for Zika virus inhibitors (AID 1347161); note: potency is the fitted concentration of half-maximal effect; nearly all actives have a fitted effect of over 60% in size
# Summary of the method: as §1
# [6] = system: Zika virus NS2B-NS3 protease (linked construct); experiment: 384 well plate NINDS Rhodamine confirmatory qHTS for Zika virus inhibitors (AID 1347164); note: nearly all actives have a fitted effect of over 65% in size; note: potency is the fitted concentration of half-maximal effect
# Summary of the method: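 Compounds are incubated about 15 minutes with linked protease (5, 30 or 60 nM final). Rhodamine 110-tagged Ac-LKRR substrate (10 microM final) is added and fluorescence measured after 25 minutes.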
# [7] = Vero cells viability qHTS for Zika virus inhibitors (AID 1347167); note: % is set by controls: 0 for no effect and ±100 for the full control effect
# Summary of the method: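 qHTS titration; 24-48 h compound exposure, 37 degrees C/5% CO2; DMEM, 4% FBS; CellTiter Glo ATP luminescence.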
# [8] = system: Zika virus NS2B-NS3 protease (unlinked complex); experiment: Primary screen GU Rhodamine qHTS for Zika virus inhibitors: Unlinked NS2B-NS3 protease assay (AID 1347159); note: nearly all actives have a fitted effect of over 60% in size; note: potency is the fitted concentration of half-maximal effect
# Summary of the method: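 Percent inhibition came from the 15-min rise in Rhodamine110 fluorescence (1.5 microM substrate, ~15% conversion), normalized to no-inhibitor and no-enzyme wells and Hill-fitted. Unlinked protease, 25 nM, pH 8.0 Tris buffer; compounds up to 114 microM, 15-min preincubation.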
# [9] = system: Zika virus NS2B-NS3 protease (linked); experiment: 384 well plate NINDS AMC confirmatory qHTS for Zika virus inhibitors (AID 1347163); note: potency is the fitted concentration of half-maximal effect; nearly all actives have a fitted effect of over 50% in size
# Summary of the method: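 Enzyme (5, 30 or 60 nM final) first met test compounds for ~15 min. The AMC-tagged peptide Ac-VKTGKR-AMC followed at 30 microM. Fluorescence was then recorded at 25 min and scaled against no-enzyme and no-inhibitor wells.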
# [10] = ZIKV-mCherry secondary qHTS for Zika virus inhibitors (AID 1347158); note: potency is the fitted concentration of half-maximal effect
# Summary of the method: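 This orthogonal imaging screen measured ZIKV-mCherry infection of Vero cells exposed to compound, MOI 1, 48-72 h. Percent infection came from segmented nuclei scored mCherry-positive above 3 SD of negative controls.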
# [11] = system: Zika virus NS2B-NS3 protease (unlinked complex); experiment: Confirmatory screen GU AMC qHTS for Zika virus inhibitors (AID 1347153);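 note: enzyme at 25 nM with substrate at 10 µM below its Km of 18.3 µM; potency is the fitted concentration of half-maximal effect; nearly all actives have a fitted effect of over 70% in size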
# Summary of the method: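 Compounds were preincubated 15 min at room temperature with 25 nM noncovalent NS2B-NS3 protease at pH 8.0; AMC substrate added at 10 microM and 15-min fluorescence gain (340/450 nm) converted to percent inhibition, fitted 4-parameter.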
smiles,measurement,setting,value
CC1C(O)C(O)C2C(C(=O)OCCc3ccc(O)cc3)=COC(O[C@@H]3O[C@H](CO)[C@@H](O)[C@H](O)[C@H]3O)C12 (some centres undefined),Potency,[1],inactive
same,Potency,[2],inactive
same,Potency,[3],8.57 µM (active)
same,Potency,[4],8.91 µM (active)
same,Potency,[5],15.2 µM (active)
same,Potency,[6],3.98 µM (active)
same,outcome,[7],inactive
C=C1C2CCC3CC2(CC(O)C2(O)C1CC(OC1OC(CO)C(O)C(O)C1O)C2(C)C)CC3(C)O (centres undefined),Potency,[1],inactive
same,Potency,[2],inactive
same,Potency,[8],20 µM (active)
same,Potency,[4],8.91 µM (active)
same,Potency,[5],9.61 µM (active)
same,Potency,[9],35.5 µM (active)
same,Potency,[6],0.501 µM (active)
same,outcome,[7],inactive
CCC(CC)CC1(C(=O)Nc2ccccc2SC(=O)C(C)C)CCCCC1,Potency,[1],inactive
OC[C@H]1O[C@@H](OCCc2ccccc2)[C@H](O[C@@H]2OC[C@@H](O)[C@H](O)[C@H]2O)[C@@H](O)[C@@H]1O,Potency,[1],inactive
COc1cccc(CNc2ccc(S(=O)(=O)Nc3nc4ccccc4s3)cc2)c1O,Potency,[1],inactive
same,Potency,[3],3.93 µM (active)
same,Potency,[10],inactive
same,Potency,[8],3.55 µM (active)
same,Potency,[4],6.31 µM (active)
same,Potency,[5],3.93 µM (active)
same,outcome,[7],inactive
COc1cc(C)c(C(=O)OC2C(C)OC(OC3CCC(C)C4C3C=C(C)C3/C(C)=C\CC/C(C)=C/C5(C)C=C(C(=O)O)C(C)CC56OC(=O)/C(=C(\O)C34C)C6=O)C(O)C2O)c(OC)c1 (centres undefined),"activity change, negative = cytotoxicity",[1],8.21% [at 9.29 µM]
same,Potency,[2],9.37 µM (active)
same,Potency,[11],9.37 µM (active)
same,Potency,[3],2.64 µM (active)
same,Potency,[8],1.26 µM (active)
same,Potency,[4],2.47 µM (active)
same,Potency,[5],1.32 µM (active)
same,outcome,[7],inactive
OC[C@H]1O[C@@H](OCc2ccccc2)[C@H](O)[C@@H](O)[C@@H]1O,Potency,[1],inactive
COc1cc(Nc2ccc([N+](=O)[O-])cc2C(=O)O)cc2ccccc12,Potency,[1],inactive
same,Potency,[2],15.6 µM (active)
same,Potency,[3],1.97 µM (active)
same,Potency,[8],2.24 µM (active)
same,Potency,[4],2.82 µM (active)
same,Potency,[5],2.21 µM (active)
same,Potency,[9],2.82 µM (active)
same,Potency,[6],1.41 µM (active)
same,outcome,[7],inactive
CC(C)C[C@H](NC(=O)[C@@H]1O[C@H]1C(=O)O)C(=O)NCCCCN=C(N)N,Potency,[1],inactive
C[C@H]1CC[C@H]2[C@@H](C=C[C@@](C)(O)[C@]2(C)C(=O)CCO)C1,Potency,[1],inactive
CC[C@@H](C)[C@H](NC(=O)C(C)(C)NC(=O)[C@H](CCC(N)=O)NC(=O)C(C)(CC)NC(=O)[C@H](Cc1c[nH]c2ccccc12)NC(C)=O)C(=O)N[C@H](C(=O)NC(C)(C)C(=O)N[C@@H](CC(C)C)C(=O)NC(C)(C)C(=O)N1CCC[C@H]1C(=O)N[C@@H](CCC(N)=O)C(=O)NC(C)(C)C(=O)N1CC(O)C[C@H]1C(=O)NC(C)(CC)C(=O)C1CC[C@@H](C(=O)N[C@@H](Cc2ccccc2)C(=O)NCC(=O)O)N1)C(C)O (some centres undefined) (Ac-W[ξIva]Q[Aib][aIle][Thr(3ξ)][Aib]L[Aib]PQ[Aib][X8]-X9),"activity change, negative = cytotoxicity",[1],-19% [at 5.11 µM]
CCCSc1nc(NC2CC2c2ccc(F)c(F)c2)c2nnn(C3CC(OCCO)C(O)C3O)c2n1 (centres undefined),Potency,[1],inactive
C[C@@H]1CC[C@]2(C(=O)O[C@@H]3O[C@H](CO[C@@H]4O[C@H](CO)[C@@H](O)[C@H](O)[C@H]4O)[C@@H](O)[C@H](O)[C@H]3O)CC[C@]3(C)C(=CCC4[C@@]5(C)CC[C@H](O)[C@](C)(C(=O)O)C5CC[C@]43C)[C@@H]2[C@]1(C)O (some centres undefined),outcome,[1],inactive [at 9.29 µM]
COc1cc2c(c(O)c1OC/C=C(\C)CC/C=C(/C)CCC=C(C)C)CN(C(CCC(=O)O)C(=O)O)C2=O (centres undefined),Potency,[1],inactive
same,Potency,[2],27.1 µM (active)
same,Potency,[11],34.1 µM (active)
same,Potency,[3],3.41 µM (active)
same,Potency,[10],6.31 µM (active)
same,Potency,[8],2 µM (active)
same,Potency,[4],7.94 µM (active)
same,Potency,[5],2.71 µM (active)
same,Potency,[9],8.91 µM (active)
same,Potency,[6],inactive
same,outcome,[7],inactive
C=CC1(C)C=C2CC[C@H]3[C@@](C)(C(=O)O)CCC[C@]3(C)C2CC1 (some centres undefined),Potency,[9],70.8 µM (active)
same,Potency,[6],20 µM (active)
same,outcome,[7],inactive
CC1(C)CC[C@]2(C(=O)O)CC[C@]3(C)C(=CCC4[C@@]5(C)CC[C@H](O[C@@H]6O[C@H](C(=O)O)[C@@H](O)[C@H](O)[C@H]6O)C(C)(C)C5CC[C@]43C)C2C1 (some centres undefined),Potency,[6],2.24 µM (active)
COC(=O)C(CC1(OC(=O)C(C)C)c2ccccc2N2C(=O)C(C)(C)N(O)C21)n1cnc2ccccc2c1=O (centres undefined),Potency,[1],inactive
same,Potency,[8],inactive
same,Potency,[4],inactive
C=CC(C)(CC/C=C(\C)C(=O)OC[C@H]1O[C@@H](OC(C)(C=C)CC/C=C(\C)C(=O)O[C@H]2[C@H](O)[C@@H](O)[C@H](OC(C)(C=C)CC/C=C(\C)C(=O)O)O[C@@H]2CO)[C@H](O)[C@@H](O)[C@@H]1O)O[C@@H]1O[C@H](CO)[C@@H](O)[C@H](O)[C@H]1O (some centres undefined),outcome,[1],inactive [at 9.29 µM]
same,Potency,[8],inactive
same,Potency,[4],inactive
CC1(C)C2CC[C@@]34CC(CC[C@H]3[C@]2(C)CC[C@@H]1O[C@@H]1O[C@H](CO)[C@@H](O)[C@H](O)[C@H]1O)[C@](C)(O)C4 (some centres undefined),Potency,[1],inactive
same,Potency,[8],inactive
same,Potency,[4],inactive
C=C1C[C@]23C[C@H]1CC[C@H]2[C@]1(C)CC[C@H](O)[C@@](C)(C(=O)O)[C@H]1[C@@H]3C(=O)O,Potency,[1],inactive
same,Potency,[8],inactive
same,Potency,[4],inactive
